In PubChem BioAssay (NCATS):
Results filed as inconclusive are left out. The source made the active and inactive calls. Calls come from the whole dose curve; as a rule, active = well fitted cell-killing curve with a large enough effect; inconclusive = small, poorly fitted or top-dose-only effect, or effect the other way; inactive = flat fitted curve, though single readings scatter.

Key:
Assay in all cases: Primary qHTS to identify gynecologic anti-cancer compounds using libraries of approved drugs and bioactive compounds (AID 1345084); note: nearly all actives have a fitted effect of over 55% in size
C33A = conditions: Gynecologic cancer cell panel viability, ATPlite luminescence, 48 h; series mostly up to 57.5 µM
How it was run: (§1)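 Luminescence from the ATPlite ATP-monitoring reagent indicates viable cell number; lower signal means cytotoxicity. Cells received compound 16 h after seeding and were exposed for 48 h across five concentrations.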

CAOV3 = conditions: Gynecologic cancer cell panel viability, ATPlite luminescence, 48 h; series mostly up to 57.5 µM
How it was run: as §1

CASKI = conditions: Gynecologic cancer cell panel viability, ATPlite luminescence, 48 h; series mostly up to 57.5 µM
How it was run: as §1

Es-2 = conditions: Gynecologic cancer cell panel viability, ATPlite luminescence, 48 h; series mostly up to 57.5 µM
How it was run: as §1

HeLa = conditions: Gynecologic cancer cell panel viability, ATPlite luminescence, 48 h; series mostly up to 57.5 µM
How it was run: as §1

Hek293T = conditions: Gynecologic cancer cell panel viability, ATPlite luminescence, 48 h, control line for the selectivity index; series mostly up to 57.5 µM
How it was run: as §1

JEG-3 = conditions: Gynecologic cancer cell panel viability, ATPlite luminescence, 48 h; series mostly up to 57.5 µM
How it was run: as §1

OV90 = conditions: Gynecologic cancer cell panel viability, ATPlite luminescence, 48 h; series mostly up to 57.5 µM
How it was run: as §1

PA-1 = conditions: Gynecologic cancer cell panel viability, ATPlite luminescence, 48 h; series mostly up to 57.5 µM
How it was run: as §1

Tov-21-G = conditions: Gynecologic cancer cell panel viability, ATPlite luminescence, 48 h; series mostly up to 57.5 µM
How it was run: as §1

Tov112D = conditions: Gynecologic cancer cell panel viability, ATPlite luminescence, 48 h; series mostly up to 57.5 µM
How it was run: as §1

SKOV3 = conditions: Gynecologic cancer cell panel viability, ATPlite luminescence, 48 h; series mostly up to 57.5 µM
How it was run: as §1
% is set by controls: 0 for no effect and ±100 for the full control effect.

NC(=O)C(O[C@@H]1O[C@H](CO[C@@H]2O[C@H](CO)[C@@H](O)[C@H](O)[C@H]2O)[C@@H](O)[C@H](O)[C@H]1O)c1ccccc1 (stereo partly specified)
inactive: Potency (C33A) | Potency (CAOV3) | outcome (CASKI) | Potency (Es-2) | Potency (HeLa) | Potency (Hek293T) | Potency (JEG-3) | Potency (OV90) | Potency (PA-1) | Potency (Tov-21-G) | Potency (Tov112D)

N#CN1CCC[C@@H](n2nc(-c3ccc(Oc4ccc(F)cc4F)cc3)c(C(N)=O)c2N)C1
inactive: Potency (C33A) | Potency (CAOV3) | outcome (CASKI) | Potency (Es-2) | Potency (HeLa) | Potency (Hek293T) | Potency (JEG-3) | Potency (OV90) | Potency (PA-1) | Potency (SKOV3) | Potency (Tov-21-G) | Potency (Tov112D)

CC(=O)OC1CC(=O)C2(C)C3CC4=C(OC(C)CC4=O)OC3(C)CCC2C1(C)C (stereo unspecified)
inactive: Potency (C33A) | Potency (CAOV3) | outcome (CASKI) | Potency (Es-2) | Potency (HeLa) | Potency (Hek293T) | Potency (JEG-3) | Potency (OV90) | Potency (PA-1) | Potency (Tov-21-G) | Potency (Tov112D)

C=C[C@H]1[C@H](O[C@@H]2O[C@H](CO)[C@@H](O)[C@H](O)[C@H]2O)OC=C2C(=O)N3Cc4c([nH]c5ccccc5c4=O)[C@@H]3C[C@H]21
inactive: Potency (C33A) | Potency (CAOV3) | outcome (CASKI) | Potency (Es-2) | Potency (HeLa) | Potency (Hek293T) | Potency (JEG-3) | Potency (OV90) | Potency (PA-1) | Potency (Tov-21-G) | Potency (Tov112D)

O=C1NC(=O)/C(=C/c2cccc(C(F)(F)F)c2)S1
inactive: Potency (C33A) | Potency (CAOV3) | outcome (CASKI) | Potency (Es-2) | Potency (HeLa) | Potency (Hek293T) | Potency (JEG-3) | Potency (OV90) | Potency (PA-1) | Potency (Tov-21-G) | Potency (Tov112D)

C/C=C/C=C/[C@@H]1O[C@](O)([C@H](CC)C(=O)NC/C=C/C=C(\C)[C@@H](OC)[C@@H](C)[C@@H]2O[C@H](/C=C/C=C/C=C(\C)C(=O)c3c(O)ccn(C)c3=O)[C@H](O)[C@@H]2O)[C@H](O)[C@H](O)C1(C)C
inactive: activity change, negative = cytotoxicity (C33A) 0.106% [at 11.6 µM] | activity change, negative = cytotoxicity (CAOV3) 11.3% [at 11.6 µM] | activity change, negative = cytotoxicity (CASKI) -1.78% [at 11.6 µM] | activity change, negative = cytotoxicity (Es-2) -3.84% [at 11.6 µM] | activity change, negative = cytotoxicity (HeLa) 12.5% [at 11.6 µM] | activity change, negative = cytotoxicity (Hek293T) -0.774% [at 11.6 µM] | activity change, negative = cytotoxicity (JEG-3) -3.88% [at 11.6 µM] | activity change, negative = cytotoxicity (OV90) -4.64% [at 11.6 µM] | activity change, negative = cytotoxicity (PA-1) -1.69% [at 11.6 µM] | activity change, negative = cytotoxicity (Tov-21-G) -0.814% [at 11.6 µM] | activity change, negative = cytotoxicity (Tov112D) -0.13% [at 11.6 µM]

COc1cc(C2Oc3c(OC)cc(CCCO)cc3C2CO)ccc1O (stereo unspecified)
inactive: Potency (C33A) | Potency (CAOV3) | outcome (CASKI) | Potency (Es-2) | Potency (HeLa) | Potency (Hek293T) | Potency (JEG-3) | Potency (OV90) | Potency (PA-1) | Potency (Tov-21-G) | Potency (Tov112D)

CC1(C(=O)O)CCCC2(C)C3CCC4CC3(CCC12)CC4(O)CO (stereo unspecified)
inactive: Potency (C33A) | Potency (CAOV3) | outcome (CASKI) | Potency (Es-2) | Potency (HeLa) | Potency (Hek293T) | Potency (JEG-3) | Potency (OV90) | Potency (PA-1) | Potency (Tov-21-G) | Potency (Tov112D)

CSCC1OC(n2cnc3c(N)ncnc32)C(O)C1O (stereo unspecified)
inactive: Potency (C33A) | Potency (CAOV3) | outcome (CASKI) | Potency (Es-2) | Potency (HeLa) | Potency (Hek293T) | Potency (JEG-3) | Potency (OV90) | Potency (PA-1) | Potency (Tov-21-G) | Potency (Tov112D)

OC[C@H]1O[C@@H](Oc2cc(O)cc(-c3cc4ccc(O[C@@H]5O[C@H](CO)[C@@H](O)[C@H](O)[C@H]5O)cc4o3)c2)[C@H](O)[C@@H](O)[C@@H]1O
inactive: Potency (C33A) | Potency (CAOV3) | outcome (CASKI) | Potency (Es-2) | Potency (HeLa) | Potency (Hek293T) | Potency (JEG-3) | Potency (OV90) | Potency (PA-1) | Potency (Tov-21-G) | Potency (Tov112D)

C[C@]12CC/C(=N\OCC(=O)O)C=C1CC[C@@H]1[C@@H]2[C@@H](O)C[C@@]2(C)[C@H]1CC[C@]2(O)C(=O)CO
inactive: Potency (C33A) | Potency (CAOV3) | outcome (CASKI) | Potency (Es-2) | Potency (HeLa) | Potency (Hek293T) | Potency (JEG-3) | Potency (OV90) | Potency (PA-1) | Potency (Tov-21-G) | Potency (Tov112D)

C=C[C@@](C)(CCC=C(C)C)O[C@@H]1O[C@H](CO[C@@H]2OC[C@H](O)[C@H](O)[C@H]2O)[C@@H](O)[C@H](O)[C@H]1O
inactive: Potency (C33A) | Potency (CAOV3) | outcome (CASKI) | Potency (Es-2) | Potency (HeLa) | Potency (Hek293T) | Potency (JEG-3) | Potency (OV90) | Potency (PA-1) | Potency (Tov-21-G) | Potency (Tov112D)

C[C@@H]1C(=O)O[C@H]2[C@H]1CC[C@@]1(C)C(=O)C=C[C@@](C)(O)[C@H]21
inactive: Potency (C33A) | Potency (CAOV3) | outcome (CASKI) | Potency (Es-2) | Potency (HeLa) | Potency (Hek293T) | Potency (JEG-3) | Potency (OV90) | Potency (PA-1) | Potency (Tov-21-G) | Potency (Tov112D)

COC(=O)C1=CO[C@@H](O[C@@H]2O[C@H](CO)[C@@H](O)[C@H](O)[C@H]2O)[C@H]2[C@@H]1[C@H](O)[C@H](O)[C@]2(C)O
inactive: Potency (C33A) | Potency (CAOV3) | outcome (CASKI) | Potency (Es-2) | Potency (HeLa) | Potency (Hek293T) | Potency (JEG-3) | Potency (OV90) | Potency (PA-1) | Potency (Tov-21-G) | Potency (Tov112D)

O=C(OC(C(F)(F)F)C(F)(F)F)N1CCN(Cc2cccc(Oc3ccccc3)c2)CC1
inactive: Potency (C33A) | Potency (CAOV3) | outcome (CASKI) | Potency (Es-2) | Potency (HeLa) | Potency (Hek293T) | Potency (JEG-3) | Potency (OV90) | Potency (PA-1) | Potency (Tov-21-G) | Potency (Tov112D)
